For experiment [1], the target named is T1, Methionyl-tRNA synthetase, putative (Leishmania donovani (strain BPK282A1)) (UniProt E9BF75).
T1 sequence (whole entry): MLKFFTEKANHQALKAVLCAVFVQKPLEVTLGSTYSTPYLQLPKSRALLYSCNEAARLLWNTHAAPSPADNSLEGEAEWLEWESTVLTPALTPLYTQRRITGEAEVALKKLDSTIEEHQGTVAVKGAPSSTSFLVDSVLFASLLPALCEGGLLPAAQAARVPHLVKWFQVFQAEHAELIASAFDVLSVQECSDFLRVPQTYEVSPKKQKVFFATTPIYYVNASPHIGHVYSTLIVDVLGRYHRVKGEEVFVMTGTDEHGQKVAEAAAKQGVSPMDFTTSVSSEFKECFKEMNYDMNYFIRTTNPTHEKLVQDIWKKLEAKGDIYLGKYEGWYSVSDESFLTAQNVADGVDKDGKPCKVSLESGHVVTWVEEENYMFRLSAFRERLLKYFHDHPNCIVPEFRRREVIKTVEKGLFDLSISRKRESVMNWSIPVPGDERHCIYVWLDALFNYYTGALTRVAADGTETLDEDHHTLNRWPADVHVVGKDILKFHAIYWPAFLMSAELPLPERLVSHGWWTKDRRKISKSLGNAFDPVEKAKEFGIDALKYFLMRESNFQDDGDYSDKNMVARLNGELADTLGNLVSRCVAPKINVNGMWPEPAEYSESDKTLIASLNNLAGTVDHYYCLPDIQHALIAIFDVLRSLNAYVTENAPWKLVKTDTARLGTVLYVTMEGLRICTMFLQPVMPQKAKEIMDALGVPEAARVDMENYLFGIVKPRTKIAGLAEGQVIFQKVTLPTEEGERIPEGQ
Put plainly: Leishmania donovani Methionine tRNA synthetase (LdMetRS):v7. Dose response assay. The class given is functional. Also on record: conc 80 nM, time 150 minutes.

The target in experiment [2] is Protein translocase subunit SecA (Escherichia coli (strain K12)) (UniProt P10408). Nature of the experiment: Assay to Identify E. coli SecA ATPase Inhibitors. It is filed as functional. Also noted: scale not given: direction of the effect not stated beside the values. The settings on record: 30 µM.
Chain of Protein translocase subunit SecA (Escherichia coli (strain K12)) (P10408 whole entry): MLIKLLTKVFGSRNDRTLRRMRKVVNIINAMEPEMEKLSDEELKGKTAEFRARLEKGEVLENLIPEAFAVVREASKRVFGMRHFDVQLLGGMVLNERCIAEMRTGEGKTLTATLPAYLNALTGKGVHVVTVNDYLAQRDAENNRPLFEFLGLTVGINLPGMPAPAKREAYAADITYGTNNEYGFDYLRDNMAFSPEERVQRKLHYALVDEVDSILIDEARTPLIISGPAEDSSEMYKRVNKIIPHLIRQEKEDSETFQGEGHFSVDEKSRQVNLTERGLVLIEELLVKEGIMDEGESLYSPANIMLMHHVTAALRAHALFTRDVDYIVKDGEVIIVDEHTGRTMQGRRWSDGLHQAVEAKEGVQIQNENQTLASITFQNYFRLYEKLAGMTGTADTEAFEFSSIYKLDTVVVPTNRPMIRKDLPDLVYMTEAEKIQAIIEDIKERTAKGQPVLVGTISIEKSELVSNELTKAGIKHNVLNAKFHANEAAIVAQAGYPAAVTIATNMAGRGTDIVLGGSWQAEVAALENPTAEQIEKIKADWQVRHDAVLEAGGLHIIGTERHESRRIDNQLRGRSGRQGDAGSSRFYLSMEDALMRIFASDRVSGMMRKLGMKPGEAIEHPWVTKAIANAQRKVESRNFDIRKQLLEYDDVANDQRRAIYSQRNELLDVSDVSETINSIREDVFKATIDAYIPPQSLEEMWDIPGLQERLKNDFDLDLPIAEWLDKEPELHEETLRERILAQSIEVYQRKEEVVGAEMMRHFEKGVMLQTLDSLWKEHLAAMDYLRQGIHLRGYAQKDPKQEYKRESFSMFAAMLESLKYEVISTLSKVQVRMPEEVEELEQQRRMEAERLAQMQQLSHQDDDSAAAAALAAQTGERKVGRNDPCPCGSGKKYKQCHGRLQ
Experiment [3] deals with T2, Ubiquitin-activating enzyme e1, putative (Leishmania donovani (strain BPK282A1)) (UniProt E9BSI1).
T2 sequence (whole entry): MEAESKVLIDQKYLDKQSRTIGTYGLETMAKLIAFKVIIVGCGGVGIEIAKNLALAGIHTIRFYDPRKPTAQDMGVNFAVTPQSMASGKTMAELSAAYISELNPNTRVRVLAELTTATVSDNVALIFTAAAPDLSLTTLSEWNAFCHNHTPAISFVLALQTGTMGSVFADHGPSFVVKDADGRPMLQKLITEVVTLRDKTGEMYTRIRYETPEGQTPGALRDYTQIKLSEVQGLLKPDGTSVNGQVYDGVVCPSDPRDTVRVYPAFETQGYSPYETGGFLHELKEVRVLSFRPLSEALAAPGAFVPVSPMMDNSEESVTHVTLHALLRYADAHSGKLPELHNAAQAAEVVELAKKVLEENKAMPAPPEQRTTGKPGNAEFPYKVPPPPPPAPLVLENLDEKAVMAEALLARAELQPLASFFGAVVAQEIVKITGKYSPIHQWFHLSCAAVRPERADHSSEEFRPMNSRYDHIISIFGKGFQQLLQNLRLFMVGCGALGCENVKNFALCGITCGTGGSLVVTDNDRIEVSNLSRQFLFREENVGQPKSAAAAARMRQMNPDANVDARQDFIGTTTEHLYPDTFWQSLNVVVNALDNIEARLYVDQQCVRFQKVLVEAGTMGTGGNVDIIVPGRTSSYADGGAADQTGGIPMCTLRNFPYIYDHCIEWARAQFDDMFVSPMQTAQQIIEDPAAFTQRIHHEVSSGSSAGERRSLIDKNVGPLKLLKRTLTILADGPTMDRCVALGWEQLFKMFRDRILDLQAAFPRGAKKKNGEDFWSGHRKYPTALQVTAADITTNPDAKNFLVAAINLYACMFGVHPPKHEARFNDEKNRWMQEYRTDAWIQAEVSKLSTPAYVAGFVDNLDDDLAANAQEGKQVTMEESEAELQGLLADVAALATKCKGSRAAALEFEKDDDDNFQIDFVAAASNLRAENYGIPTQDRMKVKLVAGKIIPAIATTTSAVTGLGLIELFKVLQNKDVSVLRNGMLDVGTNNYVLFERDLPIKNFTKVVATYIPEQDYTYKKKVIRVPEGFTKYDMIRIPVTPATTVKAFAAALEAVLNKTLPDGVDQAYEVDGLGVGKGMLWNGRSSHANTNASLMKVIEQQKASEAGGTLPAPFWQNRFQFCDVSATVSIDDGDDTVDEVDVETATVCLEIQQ
Nature of the experiment: Leishmania donovani Ubiquitin Activating Enzyme (LdE1). The class given is functional. Also on record: scale not given: direction of the effect not stated beside the values. The settings on record: 30 µM.

The target of experiment [4] is T3, Aspartate--tRNA(Asp/Asn) ligase (Mycobacterium tuberculosis (strain ATCC 25618 / H37Rv)) (UniProt P9WFW3). Further: in the data most compounds retested in dose-response had high values.
T3 sequence (whole entry): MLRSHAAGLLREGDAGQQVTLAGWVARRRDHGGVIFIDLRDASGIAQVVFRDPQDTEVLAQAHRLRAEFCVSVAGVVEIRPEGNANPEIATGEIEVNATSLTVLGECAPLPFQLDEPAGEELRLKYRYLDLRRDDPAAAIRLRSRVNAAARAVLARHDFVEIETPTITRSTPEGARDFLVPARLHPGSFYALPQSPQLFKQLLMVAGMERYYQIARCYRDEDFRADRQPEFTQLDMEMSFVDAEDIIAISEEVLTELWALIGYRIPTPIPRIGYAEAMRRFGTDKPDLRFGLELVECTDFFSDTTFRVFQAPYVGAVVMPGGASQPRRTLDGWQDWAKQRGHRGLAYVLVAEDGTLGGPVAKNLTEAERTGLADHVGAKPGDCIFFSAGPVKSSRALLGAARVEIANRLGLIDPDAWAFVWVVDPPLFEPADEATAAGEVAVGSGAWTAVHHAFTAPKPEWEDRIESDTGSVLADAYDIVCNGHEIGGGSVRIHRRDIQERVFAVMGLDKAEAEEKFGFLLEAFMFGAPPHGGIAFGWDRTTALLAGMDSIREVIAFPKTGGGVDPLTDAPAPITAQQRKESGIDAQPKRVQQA
Put plainly: Assay for Asp RNA synthetase-1 from Mycobacterium tuberculosis. Also noted: scale not given: direction of the effect not stated beside the values. The settings on record: 30 µM. The class given is functional.

Experiment [5] has as its target AMP-activated protein kinase, AMPK (Homo sapiens) (UniProt P54646+O43741+P54619+Q9UGJ0+Q9Y478+Q13131+Q9UGI9). Put plainly: AMP-dependent Kinase enzyme assay. An in vitro enzyme assay that detects ADP turnover that is directly proportional to AMPK activity. This uses naive AMPK that is activated during the assay with MK-8722. The settings on record: 30 µM. Also noted: scale not given: direction of the effect not stated beside the values. The class given is functional.

For experiment [6], the target named is Sialic acid-binding Ig-like lectin 9 (Homo sapiens) (UniProt Q9Y336). Put plainly: Hs-Siglec9 ALPHAscreen SOP 20170721. As to conditions: 10 µM. Also noted: scale not given: direction of the effect not stated beside the values.
Chain of Sialic acid-binding Ig-like lectin 9 (Homo sapiens) (Q9Y336 whole entry): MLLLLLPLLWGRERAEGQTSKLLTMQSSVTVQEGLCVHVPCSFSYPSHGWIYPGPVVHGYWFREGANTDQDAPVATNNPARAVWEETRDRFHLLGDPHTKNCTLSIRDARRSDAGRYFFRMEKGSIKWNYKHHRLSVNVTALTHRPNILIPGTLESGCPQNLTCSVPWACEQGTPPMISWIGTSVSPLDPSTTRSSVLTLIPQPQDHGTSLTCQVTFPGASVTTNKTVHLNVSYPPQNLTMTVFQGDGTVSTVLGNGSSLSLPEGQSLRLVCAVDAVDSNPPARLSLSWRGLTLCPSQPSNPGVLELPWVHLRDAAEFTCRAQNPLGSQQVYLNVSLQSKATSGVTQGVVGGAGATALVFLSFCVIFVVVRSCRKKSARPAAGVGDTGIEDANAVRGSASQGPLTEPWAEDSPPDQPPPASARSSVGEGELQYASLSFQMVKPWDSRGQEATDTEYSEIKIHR
Experiment [7] deals with Trypanosoma cruzi. Put plainly: Trypanosoma cruzi phosphomannomutase and mannose-1-phosphate guanylyltransferase assay. It is filed as functional. Also on record: scale not given: direction of the effect not stated beside the values. As to conditions: 10 µM.
In experiment [8] the target is T4, Arginase-2, mitochondrial (Homo sapiens) (UniProt P78540).
T4 sequence (whole entry): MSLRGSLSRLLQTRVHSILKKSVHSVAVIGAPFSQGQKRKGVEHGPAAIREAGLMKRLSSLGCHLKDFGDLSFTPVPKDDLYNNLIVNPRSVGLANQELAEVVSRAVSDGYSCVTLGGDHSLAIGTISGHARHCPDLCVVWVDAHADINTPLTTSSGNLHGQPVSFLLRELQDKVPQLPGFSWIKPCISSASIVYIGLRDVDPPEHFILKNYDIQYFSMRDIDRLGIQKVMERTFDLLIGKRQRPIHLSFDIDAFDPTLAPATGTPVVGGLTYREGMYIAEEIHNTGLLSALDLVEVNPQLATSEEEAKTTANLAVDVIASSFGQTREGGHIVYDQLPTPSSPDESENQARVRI
Nature of the experiment: in vitro enzyme assay to detect the production of urea directly proportional to the activity of Arginase II. It is filed as functional. Also on record: scale not given: in the data most compounds retested in dose-response had high values. As to conditions: 33.3 µM.

The target of experiment [9] is T5, Proteasome subunit beta (Trypanosoma cruzi) (UniProt O96673).
T5 sequence (whole entry): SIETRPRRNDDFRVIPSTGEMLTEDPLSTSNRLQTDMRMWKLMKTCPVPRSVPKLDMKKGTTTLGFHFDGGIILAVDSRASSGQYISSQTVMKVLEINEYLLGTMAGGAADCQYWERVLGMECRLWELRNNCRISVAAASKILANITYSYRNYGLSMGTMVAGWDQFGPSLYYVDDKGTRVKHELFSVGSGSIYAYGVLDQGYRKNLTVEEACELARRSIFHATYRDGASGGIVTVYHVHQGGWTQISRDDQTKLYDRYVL
Put plainly: Trypanosoma cruzi proteasome chymotrypsin-like activity (TcProtChymo) assay. It is filed as functional. Also noted: scale not given: in the data most compounds retested in dose-response had high values. The settings on record: 9.37 µM.

Experiment [10] relates to N/A. Nature of the experiment: Trypanosoma cruzi proteasome luciferase counter-screen. It is filed as functional. Also noted: scale not given: direction of the effect not stated beside the values. The settings on record: 9.37 µM.
The species named for experiment [11] is Homo sapiens. Put plainly: To identify inhibition of the IFN signalling (Jak-Stat) pathway via expression of an eGFP reporter gene under the control of an IFN-stimulated response element (ISRE) containing MxA promoter. The class given is functional. Also noted: scale not given: direction of the effect not stated beside the values. As to conditions: 30 µM.

The target of experiment [12] is Shiga toxin 2 (Escherichia coli O157:H7) (UniProt P09385+P09386). Put plainly: E. coli 0.157:H7 Shiga Toxin SOP - stx2 screening assay. The settings on record: 30 µM. The class given is functional. Also on record: scale not given: direction of the effect not stated beside the values.
The target of experiment [13] is T6, Tyrosyl-tRNA synthetase, putative (Trypanosoma cruzi (strain CL Brener)) (UniProt Q4DSP6).
T6 sequence (whole entry): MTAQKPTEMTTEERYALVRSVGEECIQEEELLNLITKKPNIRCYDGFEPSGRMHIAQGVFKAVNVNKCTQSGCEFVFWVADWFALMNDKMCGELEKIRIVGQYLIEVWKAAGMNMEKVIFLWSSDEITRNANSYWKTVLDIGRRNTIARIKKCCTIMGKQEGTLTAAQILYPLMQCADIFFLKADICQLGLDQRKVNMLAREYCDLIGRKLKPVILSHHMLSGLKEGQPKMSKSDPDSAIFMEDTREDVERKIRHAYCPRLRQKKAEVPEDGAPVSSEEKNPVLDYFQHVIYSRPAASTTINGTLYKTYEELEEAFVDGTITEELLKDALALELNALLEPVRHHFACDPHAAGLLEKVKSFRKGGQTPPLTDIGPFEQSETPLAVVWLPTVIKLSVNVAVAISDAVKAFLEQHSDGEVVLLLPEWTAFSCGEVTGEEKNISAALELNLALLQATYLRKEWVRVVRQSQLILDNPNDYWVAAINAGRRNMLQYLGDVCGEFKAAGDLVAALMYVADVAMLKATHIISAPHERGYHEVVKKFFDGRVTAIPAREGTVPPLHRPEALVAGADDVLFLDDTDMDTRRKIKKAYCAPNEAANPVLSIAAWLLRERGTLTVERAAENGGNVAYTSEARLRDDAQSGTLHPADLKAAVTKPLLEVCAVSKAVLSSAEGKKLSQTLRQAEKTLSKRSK
Nature of the experiment: Trypanosoma cruzi tyrosyl tRNA synthetase (TcYRS) _High Tyrosine SOP. It is filed as functional. Also on record: scale not given: in the data most compounds retested in dose-response had high values. The settings on record: 30 µM.

Experiment [14] has as its target T6, Tyrosyl-tRNA synthetase, putative (Trypanosoma cruzi (strain CL Brener)). Put plainly: Trypanosoma cruzi tyrosyl tRNA synthetase (TcYRS) SOP. It is filed as functional. Also noted: scale not given: direction of the effect not stated beside the values. The settings on record: 30 µM.
In experiment [15] the target is Chromo domain-containing protein 1 (Saccharomyces cerevisiae (strain ATCC 204508 / S288c) (Baker's yeast)) (UniProt P32657). Nature of the experiment: ScCHD-1 Enzyme Inhibition Assay. The class given is functional. Also on record: scale not given: in the data most compounds retested in dose-response had high values. The settings on record: 30 µM.
Chain of Chromo domain-containing protein 1 (Saccharomyces cerevisiae (strain ATCC 204508 / S288c) (Baker's yeast)) (P32657 whole entry, the tested form may be a part): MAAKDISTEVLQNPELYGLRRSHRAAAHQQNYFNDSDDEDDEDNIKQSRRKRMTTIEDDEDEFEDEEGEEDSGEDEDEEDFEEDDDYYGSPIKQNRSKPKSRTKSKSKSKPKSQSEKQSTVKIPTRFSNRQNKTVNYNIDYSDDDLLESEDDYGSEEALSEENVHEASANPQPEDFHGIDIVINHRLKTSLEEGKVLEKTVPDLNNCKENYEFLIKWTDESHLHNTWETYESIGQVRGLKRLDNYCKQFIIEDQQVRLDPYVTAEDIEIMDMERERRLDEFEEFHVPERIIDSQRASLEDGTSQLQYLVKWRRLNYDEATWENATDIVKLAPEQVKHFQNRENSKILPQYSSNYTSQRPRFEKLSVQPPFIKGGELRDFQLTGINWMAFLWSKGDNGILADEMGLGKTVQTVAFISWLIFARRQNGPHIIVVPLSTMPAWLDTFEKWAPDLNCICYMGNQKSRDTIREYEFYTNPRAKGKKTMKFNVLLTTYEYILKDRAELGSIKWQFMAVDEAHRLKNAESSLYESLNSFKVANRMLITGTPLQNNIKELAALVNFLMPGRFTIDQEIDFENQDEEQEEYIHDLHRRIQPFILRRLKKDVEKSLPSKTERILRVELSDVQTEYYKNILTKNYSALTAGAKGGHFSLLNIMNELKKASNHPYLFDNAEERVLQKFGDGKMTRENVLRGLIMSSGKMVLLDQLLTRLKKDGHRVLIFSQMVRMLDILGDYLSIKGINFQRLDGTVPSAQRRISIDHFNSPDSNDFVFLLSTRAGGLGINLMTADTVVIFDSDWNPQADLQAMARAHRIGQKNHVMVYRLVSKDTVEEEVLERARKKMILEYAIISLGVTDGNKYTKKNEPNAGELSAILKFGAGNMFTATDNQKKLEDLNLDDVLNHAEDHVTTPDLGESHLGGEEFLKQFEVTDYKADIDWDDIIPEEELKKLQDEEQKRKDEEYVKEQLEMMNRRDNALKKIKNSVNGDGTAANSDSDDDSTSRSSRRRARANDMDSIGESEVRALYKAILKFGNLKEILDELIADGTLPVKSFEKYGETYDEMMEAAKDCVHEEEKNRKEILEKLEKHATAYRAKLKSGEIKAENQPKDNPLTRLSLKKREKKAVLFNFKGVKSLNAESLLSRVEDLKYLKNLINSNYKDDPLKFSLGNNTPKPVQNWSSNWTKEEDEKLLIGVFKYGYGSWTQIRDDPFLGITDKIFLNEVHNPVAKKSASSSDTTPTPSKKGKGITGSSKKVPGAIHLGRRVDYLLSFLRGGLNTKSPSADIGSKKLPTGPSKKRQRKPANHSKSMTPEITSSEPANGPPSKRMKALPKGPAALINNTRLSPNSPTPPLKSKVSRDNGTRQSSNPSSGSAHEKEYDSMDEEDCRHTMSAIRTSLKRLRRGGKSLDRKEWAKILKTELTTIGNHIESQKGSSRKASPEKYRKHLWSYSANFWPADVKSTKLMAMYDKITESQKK

Several values for one entry are separate records, joined by “and”; a condition that tells them apart may be missing. Identical values can stand only once. For some of these results: Entries with a potency or affinity are not part of this list.

In the case of `Cc1cc(C(F)(F)F)nc(N2CCN3CCCC3C2)n1` (stereo unspecified), the PXC50 in experiment [1] (MAX_EFFECT 10.18276762) and in experiment [1] (MAX_EFFECT 10.96605744) was below 4 each time.

In the case of `CO[C@@H]1CN(Cc2scnc2C)[C@@H]2CCCO[C@@H]21`, the Percent Effect in [2] was -5.71%; in [3], 2.7%; in experiment [4], -1.4%; in experiment [5], -6.24%; in [6] it was 4.17%; in [7], 2.25%. In addition, the Percent Effect in experiment [8] is 3.72%; in [9], 82% and 78.2% and 80%; in experiment [10], 19.6% and 16.4%; in experiment [11] it was -7.25%; in experiment [12] it was 8.62%; in experiment [13], 6.45%. The Percent Effect was 8.64% in [14] and -1.19% in experiment [15].

Consider `COc1ccc(Cl)cc1Cl`, for which the PXC50 in [1] (MAX_EFFECT 11.87904968) and in experiment [1] (MAX_EFFECT 16.92015209) was below 3 each time.

In the case of `Cc1c(CC(=O)N2CCN(CC(F)(F)F)CC2)nnn1-c1ccccc1`, the Percent Effect in [2] was -3.34%; in [3], 10.4%; in experiment [4], 12.8%; in experiment [5], -2.43%; in experiment [6], 2.86%; in [7] it was -2.65%. The Percent Effect in experiment [8] is 2.76%; in experiment [9], 10.8%; in [11], 11.9%; in experiment [12] it was -45.5%; in experiment [13], 4.3%; in experiment [14], 8.64%. Also, the Percent Effect in experiment [15] was -1.92%.

These data come from ChEMBL document CHEMBL3988442, “University of Dundee, Small-Polar-MMV Screening Library” (2021).
